Assay results taken from PubChem BioAssay AID2576 (National Center for Advancing Translational Sciences (NCATS), 2010).
Records with an inconclusive call do not appear. Unmarked numbers belong to inactive results. Active and inactive are the calls of the source. Calls come from the whole dose curve; as a rule, active = well fitted activation curve with a large enough effect; inconclusive = small, poorly fitted or top-dose-only effect, or effect the other way; inactive = flat fitted curve, though single readings scatter.

Biological target: Pyruvate kinase PKM (Homo sapiens) (UniProt P14618)
Sequence (P14618 whole entry, looked up, canonical isoform): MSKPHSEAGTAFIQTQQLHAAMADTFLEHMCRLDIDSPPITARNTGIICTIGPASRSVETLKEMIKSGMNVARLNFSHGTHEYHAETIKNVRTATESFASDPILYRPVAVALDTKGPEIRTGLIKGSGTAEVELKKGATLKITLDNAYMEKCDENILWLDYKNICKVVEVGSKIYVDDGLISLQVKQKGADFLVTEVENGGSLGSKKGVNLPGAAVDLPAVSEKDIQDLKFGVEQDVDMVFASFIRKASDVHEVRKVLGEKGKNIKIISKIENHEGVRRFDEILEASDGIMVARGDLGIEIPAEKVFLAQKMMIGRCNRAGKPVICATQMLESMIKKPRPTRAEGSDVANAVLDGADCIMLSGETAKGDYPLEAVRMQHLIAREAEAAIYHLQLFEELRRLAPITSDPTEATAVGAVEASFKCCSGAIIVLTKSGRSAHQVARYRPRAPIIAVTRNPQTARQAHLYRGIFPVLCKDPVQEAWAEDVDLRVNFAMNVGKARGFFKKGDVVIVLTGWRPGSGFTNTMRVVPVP
Test: Secondary LDH Assay for Activators of Human Pyruvate Kinase M2 isoform: for Probe SAR
Settings: purified hPK-M2, LDH-coupled NADH fluorescence kinetic; series mostly up to 58.4 µM; activation: at the top concentration
Text: NIH Chemical Genomics Center [NCGC] Matthew G. Vander Heiden, M.D., Ph.D. [Harvard Medical School, 77 Avenue Louis Pasteur, Boston, MA 02115] NCGC Assay Overview: Human pyruvate kinase muscle 2 (hPK-M2)enzyme was supplied as a highly purified (>95% pure) preparation from Harvard Medical School and a secondary assay was used to evaluate compounds. This assay couples the formation of pyruvate from hPK-M2 using lactate dehydrogenase (LDH) and NADH. The depletion of NADH is followed in a fluorescent-based kinetic assay that follows the formation of pyruvate to lactate, as catalyzed LDH (described by Hannaert et al., 2002)1 Pyruvate kinase substrates, PEP and ADP, were present in the assay at 0.1 mM and 4 mM respectively. In this kinetic assay initial rates were determined by following the fluorescence of NADH depletion.
NCGC Assay Protocol Summary: Three uL of substrate mix (final concentration, 50 mM Tris-Cl pH 8.0, 200 mM KCl, 15 mM MgCl2, 0.1 mM PEP, 4.0 mM ADP, and 0.2 mM NADH) was dispensed into black-solid 1536 well plates. 23 nL of compounds were delivered by a pin tool and 1 uL of enzyme mix (final concentrations, 10 nM hPK-M2 and 1 uM of LDH) was added. Plates were immediately placed in ViewLux (Perkin Elmer) and NADH fluorescence was determined at 30 second exposure intervals for between 3 and 6 minutes. Data were normalized to the uninhibited and EC100 activation using known activators such as fructose-bis-phosphate.

Structure (SMILES) | activation [%] | Potency
O=C1c2ccccc2C(=O)N1c1cccc2cccnc12 | 1.58 | 
Cc1nc(-c2ccc(S(=O)(=O)Nc3ccc(C)c(C)c3)s2)cs1 | 20.2 | 
O=C1NS(=O)(=O)c2ccccc21 | -4.58 | 
COc1ccccc1OC1=NS(=O)(=O)c2ccccc21 | -4.13 | 
COc1cccc(N2C(=O)c3ccccc3C2=O)n1 | 5.33 | 
O=C1c2ccccc2C(=O)N1c1ccc2ncccc2c1 | -4.15 | 
COc1cc(N2C(=O)c3ccccc3C2=O)c2ncccc2c1 | 4.6 | 
CC(=O)N1c2ccc(S(=O)(=O)Nc3ccc(C)c(C)c3)cc2CC1C (stereo not given) | 18.2 | 
O=C1c2ccccc2C(=O)N1c1cccc2ccncc12 | -6.87 | 
Cc1ccc(N[S+](=O)([O-])c2cc3c(cc2CCc2ccccc2)NC(=O)CO3)cc1C | 12.6 | 
CC(=O)N1CCCc2cc(S(=O)(=O)Nc3ccc(C)c(C)c3)ccc21 | 12.3 | 
Cc1ccn2c(NC3CCCCC3)c(-c3ccc(C)o3)nc2c1 | -14.6 | 
CNc1cccc(S(=O)(=O)N2CCN(S(=O)(=O)c3ccc4c(c3)OCCO4)CC2)c1 | 11 | 
Cc1cc(N2C(=O)c3ccccc3C2=O)n[nH]1 | -8.74 | 
O=C1c2ccccc2C(=O)N1c1ccc2ccccc2n1 | -12.5 | 
Cc1ccc(NS(=O)(=O)c2cc3c(cc2N(C)C)NC(=O)CC3)cc1C |  | 1030 nM (active)
COc1ccc(Nc2c(-c3ccc(C)o3)nc3ccccn23)cc1 | -5.07 | 
Cc1ccc(NS(=O)(=O)c2ccc3c(c2)CCC(=O)N3)cc1 |  | 5170 nM (active)
Cc1ccc(NS(=O)(=O)c2ccc(-c3ccccc3)cc2)cc1C | 10.9 | 
O=C1c2ccccc2C(=O)N1c1cncc2ccccc12 | -5.39 | 

Structure (SMILES) | activation [%] | Potency
Cc1ccc(C)c(OC2=NS(=O)(=O)c3ccccc32)c1 | -5.9 | 
O=C1c2ccccc2C(=O)N1c1cccc2cnccc12 | -6.12 | 
Cc1ccc2nc(-c3ccncc3)c(Nc3ccccc3)n2c1 | -2.52 | 
Cn1c2cc(S(C)=O)sc2c2cnn(Cc3cccc(O)c3)c(=O)c21 (stereo not given) |  | 1030 nM (active)
CSc1cc2c(s1)c1cnn(Cc3cccc(O)c3)c(=O)c1n2C |  | 206 nM (active)
Cc1ccc(NS(=O)(=O)c2ccc3c(c2)oc(=O)n3C)cc1C | 23.2 | 
Cc1ccc(NS(=O)(=O)c2ccc(Cl)cc2)cc1C | 20 | 
COc1cc(F)c(S(=O)(=O)N2CCCN(S(=O)(=O)c3cccc(N)c3)CC2)c(F)c1 |  | 1830 nM (active)
O=C1c2ccccc2C(=O)N1Cc1ccccc1 | 3.92 | 
Cc1ccc(NS(=O)(=O)c2ccc3c(c2)CCC(C)(C)O3)cc1C | 11.9 | 
Fc1ccccc1-c1ccc(-c2nc3ccc(Cl)cn3c2Nc2ccc(Cl)cc2)o1 | 5.95 | 
Cc1cc2c(s1)c1cnn(Cc3cc(F)ccc3F)c(=O)c1n2C |  | 447 nM (active)
Cc1ccc(NS(=O)(=O)c2ccc3c(c2)CCCC(=O)N3)cc1C | 25.4 | 
O=S(=O)(c1ccc2c(c1)OCCO2)N1CCN(S(=O)(=O)c2c(F)cccc2F)CC1 |  | 5800 nM (active)
O=C1c2ccccc2C(=O)N1c1cccc2ncccc12 | 3.02 | 
Cc1ccc2nc(-c3cccs3)c(Nc3ccccc3)n2c1 | -15.2 | 
Cc1ccc(NS(=O)(=O)c2cc3c(cc2C)NC(=O)CO3)cc1C |  | 1030 nM (active)
O=C1c2ccccc2C(=O)N1Cc1cccnc1 | 4.44 | 
Cc1ccc(NC(=O)c2ccc3c(c2)CCC(=O)N3)cc1C | -2.96 | 
O=C1CCc2cc(S(=O)(=O)Nc3ccc(F)cc3)ccc2N1 | 27 | 
